Screen size: about 5,500 compounds; about 2,000 (36%) were called active. About 18% were inconclusive and are not listed. No stated cut-off is given here; in the data, active means normalized growth mostly below about 0.91 (no sharp cut-off); inconclusive means no clear call, values can overlap the other calls; inactive means mostly above about 0.92. Some of the results follow.
Assay: chemical genetic growth profiling, strain panel (AID 1159580);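 further: tested at 20 µM; growth read once vehicle control cultures reached saturation at 30 °C; 1 = growth at the plate median or of vehicle wells; lower values mean less growth of the strain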
Conditions: growth OD

Measured: normalized growth

NCC(N)C(=O)c1ccccc1 (stereo not drawn)
inactive: S. cerevisiae deletion strains, locus YJR043C, strain POL32, hits give low values 1.01 | S. cerevisiae deletion strains, locus YJR066W, strain TOR1, hits give low values 0.969 | S. cerevisiae deletion strains, locus YKL009W, strain mrt4, hits give low values 1.1 | S. cerevisiae deletion strains, locus YKL068W, hits give low values 1.03 | S. cerevisiae deletion strains, locus YKL085W, strain MDH1 (second series), hits give low values 1.02 | S. cerevisiae deletion strains, locus YKL085W, strain MDH1, hits give low values 1.02 | S. cerevisiae deletion strains, locus YKL160W, strain elf1, hits give low values 1.02 | S. cerevisiae deletion strains, locus YKL190W, strain CNB1, hits give low values 1.01 | S. cerevisiae deletion strains, locus YKR001C, strain vps1, hits give low values 0.979 | S. cerevisiae deletion strains, locus YKR026C, strain gcn3, hits give low values 1.02 | S. cerevisiae deletion strains, locus YKR091W, strain srl3, hits give low values 1.02 | S. cerevisiae deletion strains, locus YLL001W, strain dnm1, hits give low values 1.02 | S. cerevisiae deletion strains, locus YLL026W, hits give low values 1.03 | S. cerevisiae deletion strains, locus YLL041C, strain sdh2, hits give low values 1.02 | S. cerevisiae deletion strains, locus YLR027C, strain aat2, hits give low values 1.03 | S. cerevisiae deletion strains, locus YLR039C, strain RIC1, hits give low values 1.04 | S. cerevisiae deletion strains, locus YLR058C, strain SHM2, hits give low values 1.01 | S. cerevisiae deletion strains, locus YLR102C, strain apc9, hits give low values 0.992 | S. cerevisiae deletion strains, locus YLR113W, strain HOG1, hits give low values 0.949 | S. cerevisiae deletion strains, locus YLR221C, strain rsa3, hits give low values 1.04 | S. cerevisiae deletion strains, locus YLR258W, strain gsy2, hits give low values 1 | S. cerevisiae deletion strains, locus YLR262C, strain YPT6 (second series), hits give low values 1.03 | S. cerevisiae deletion strains, locus YLR262C, strain YPT6, hits give low values 1.06 | S. cerevisiae deletion strains, locus YLR268W, strain sec22, hits give low values 0.991 | S. cerevisiae deletion strains, locus YLR320W, strain mms22, hits give low values 1.04 | S. cerevisiae deletion strains, locus YLR330W, strain CHS5, hits give low values 1.04 | S. cerevisiae deletion strains, locus YLR342W, strain FKS1 (second series), hits give low values 0.985 | S. cerevisiae deletion strains, locus YLR342W, strain FKS1, hits give low values 1.01 | S. cerevisiae deletion strains, locus YLR357W, strain rsc2, hits give low values 1.03 | S. cerevisiae deletion strains, locus YLR370C, strain arc18, hits give low values 1.05 | S. cerevisiae deletion strains, locus YLR371W, strain rom2, hits give low values 1 | S. cerevisiae deletion strains, locus YLR384C, strain iki3, hits give low values 1.03 | S. cerevisiae deletion strains, locus YLR418C, strain cdc73, hits give low values 0.987 | S. cerevisiae deletion strains, locus YML016C, strain PPZ1, hits give low values 1 | S. cerevisiae deletion strains, locus YML032C, strain rad52, hits give low values 1.01 | S. cerevisiae deletion strains, locus YML120C, strain ndi1, hits give low values 1 | S. cerevisiae deletion strains, locus YML124C, strain tub3, hits give low values 1.01 | S. cerevisiae deletion strains, locus YMR058W, strain fet3, hits give low values 1.05 | S. cerevisiae deletion strains, locus YMR078C, strain ctf18, hits give low values 1.01 | S. cerevisiae deletion strains, locus YMR125W, strain sto1, hits give low values 1.01 | S. cerevisiae deletion strains, locus YMR129W, hits give low values 1.04 | S. cerevisiae deletion strains, locus YMR205C, strain PFK2, hits give low values 1.06 | S. cerevisiae deletion strains, locus YMR223W, strain ubp8, hits give low values 1.04 | S. cerevisiae deletion strains, locus YMR231W, strain pep5, hits give low values 1.03 | S. cerevisiae deletion strains, locus YMR307W, strain GAS1, hits give low values 0.964 | S. cerevisiae deletion strains, locus YNL067W, strain RPL9B, hits give low values 1 | S. cerevisiae deletion strains, locus YNL071W, strain lat1, hits give low values 1.02 | S. cerevisiae deletion strains, locus YNL153C, strain GIM3, hits give low values 1.01 | S. cerevisiae deletion strains, locus YNL183C, strain NPR1, hits give low values 0.901 | S. cerevisiae deletion strains, locus YNL209W, strain ssb2, hits give low values 1.03 | S. cerevisiae deletion strains, locus YNL233W, strain BNI4, hits give low values 1.02 | S. cerevisiae deletion strains, locus YNL248C, strain rpa49, hits give low values 1.03 | S. cerevisiae deletion strains, locus YNL250W, strain rad50, hits give low values 1.02 | S. cerevisiae deletion strains, locus YNL271C, strain bni1, hits give low values 1.01 | S. cerevisiae deletion strains, locus YNL298W, strain CLA4, hits give low values 1.01 | S. cerevisiae deletion strains, locus YNL307C, strain MCK1, hits give low values 0.996 | S. cerevisiae deletion strains, locus YNL322C, strain KRE1 (second series), hits give low values 1.01 | S. cerevisiae deletion strains, locus YNL322C, strain KRE1, hits give low values 1.01 | S. cerevisiae deletion strains, locus YNR049C, strain mso1, hits give low values 1.03 | S. cerevisiae deletion strains, locus YNR052C, strain pop2, hits give low values 0.994 | S. cerevisiae deletion strains, locus YOL012C, strain htz1 1.74 | S. cerevisiae deletion strains, locus YOL147C, strain pex11, hits give low values 0.993 | S. cerevisiae deletion strains, locus YOR001W, strain rrp6, hits give low values 1.04 | S. cerevisiae deletion strains, locus YOR061W, strain CKA2, hits give low values 1.01 | S. cerevisiae deletion strains, locus YOR069W, strain VPS5, hits give low values 1.01 | S. cerevisiae deletion strains, locus YOR070C, strain gyp1, hits give low values 1.04 | S. cerevisiae deletion strains, locus YOR080W, strain dia2, hits give low values 1.05 | S. cerevisiae deletion strains, locus YOR083W, strain WHI5, hits give low values 1.02 | S. cerevisiae deletion strains, locus YOR106W, strain vam3, hits give low values 1.02 | S. cerevisiae deletion strains, locus YOR136W, strain idh2, hits give low values 1.01 | S. cerevisiae deletion strains, locus YOR144C, strain elg1, hits give low values 0.996 | S. cerevisiae deletion strains, locus YOR184W, strain ser1, hits give low values 0.994 | S. cerevisiae deletion strains, locus YOR231W, strain MKK1, hits give low values 0.962 | S. cerevisiae deletion strains, locus YOR265W, strain rbl2, hits give low values 1.05 | S. cerevisiae deletion strains, locus YOR270C, strain vph1, hits give low values 1.11 | S. cerevisiae deletion strains, locus YOR290C, strain snf2, hits give low values 1 | S. cerevisiae deletion strains, locus YOR316C, strain cot1, hits give low values 0.993 | S. cerevisiae deletion strains, locus YPL051W, strain arl3, hits give low values 1.04 | S. cerevisiae deletion strains, locus YPL078C, strain atp4, hits give low values 1.02 | S. cerevisiae deletion strains, locus YPL106C, strain sse1, hits give low values 1.01 | S. cerevisiae deletion strains, locus YPL240C, strain hsp82, hits give low values 1.02 | S. cerevisiae deletion strains, locus YPL256C, strain CLN2, hits give low values 0.96 | S. cerevisiae deletion strains, locus YPR119W, strain clb2, hits give low values 0.999 | S. cerevisiae deletion strains, locus YPR141C, strain kar3, hits give low values 1.01 | S. cerevisiae deletion strains, locus YPR163C, strain tif3, hits give low values 0.995 | S. cerevisiae deletion strains, locus YPR167C, strain met16, hits give low values 1.01 | S. cerevisiae deletion strains, strain wtn01, hits give low values 0.999 | S. cerevisiae strains, strain wild type, hits give low values 1.02

Reference: PubChem BioAssay AID1159580 (chemical genetic matrix, 2015)
